Data as given in PubChem BioAssay.
The source made the active and inactive calls.

Tests used:
[1] = test system: Human papillomavirus type 1a protein E7 (residues 44-93); assay: HPV1a E7 fragment binders on microarrays, primary screen, biochemical, small-molecule microarray, residues 44-93, 635 nm fluorescence (AID 1108); conditions: small-molecule microarray binding, fluorescence 635 nm; higher = more signal;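 also: E7 fragment applied at 1 µg/mL in TBST for 1 h at 4 C; score combines spot fluorescence with its signal to noise ratio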
[2] = modulators of HCV replicon luciferase signal, primary screen, HCV replication inhibitor project, Huh7 cells, luciferase reporter (AID 1109); conditions: 48 h, higher = more signal;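 also: huh7 hepatoma cells harbouring a luciferase neomycin HCV replicon reporter; luciferase luminescence as measure of HCV replicon replication; test concentration not given here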
[3] = target: Left-right determination factor 2 (Homo sapiens) (UniProt O00292); assay: LEFTY2 binders on small-molecule microarrays, primary screen, biochemical, small-molecule microarray, 635 nm fluorescence scan (AID 1110); conditions: LEFTY2 binding, higher = more signal
[4] = target: Calmodulin-1 (Homo sapiens) (UniProt P0DP23); assay: CALM1 binders on microarrays, EGTA buffer, profiling panel, biochemical, small-molecule microarray, Cy5-labelled CALM1 (AID 1111); conditions: Cy5-CALM1 binding fluorescence, higher = more signal;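 also: labelled calmodulin applied in Tris saline Tween buffer holding calcium plus EGTA and DTT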
[5] = target: Calmodulin-1 (Homo sapiens) (UniProt P0DP23); assay: calcium-bound CALM1 binders on microarrays, profiling panel, artefact control for SMM control-protein annotation, biochemical, small-molecule microarray, Cy5-labelled CALM1, plus calcium (AID 1112); conditions: Cy5-CALM1 binding fluorescence, higher = more signal;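 also: score merges spot fluorescence with signal to noise from triplicate slides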
[6] = small-molecule microarray binders of probe aWnt5a, primary screen, biochemical, biotinylated probe, 635/667 nm fluorescence (AID 1113); conditions: higher = more signal;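 also: score merges 667 nm fluorescence intensity with signal-to-noise per printed feature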
[7] = small-molecule microarray binders of probe aShh, primary screen, biochemical, biotinylated probe, 635/667 nm fluorescence (AID 1114); conditions: higher = more signal;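 also: probe is biotin-labelled aShh protein from a stem cell growth factor screen; measures binding of labelled protein to compounds printed on the slide; score merges feature fluorescence at 667 nm with signal-to-noise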
[8] = small-molecule microarray binders of probe aNog, primary screen, biochemical, biotinylated probe, 635/667 nm fluorescence (AID 1115); conditions: higher = more signal;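 also: probe is biotinylated aNog protein used at 0.15 µg/mL for 1 h at 4 C; z-score combines 667 nm fluorescence of each spot with its signal to noise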
[9] = target: Torsin-1A-interacting protein 1 (Homo sapiens) (UniProt Q5JTV8); assay: LAP1 binders from COS7 cell lysate, primary screen, small-molecule microarray, 635/667 nm fluorescence (AID 1116); conditions: COS7-hLAP1 lysate binding, 635 nm fluorescence, higher = more signal
[10] = target: Alpha-bungarotoxin (Bungarus multicinctus) (UniProt P60615); assay: alpha-bungarotoxin binders on microarray, profiling panel, artefact control for SMM control protein annotation, biochemical, small-molecule microarray, Alexa647 label, 635/667 nm fluorescence (AID 1117); conditions: alpha-BTX-A647 binding fluorescence, higher = more signal
[11] = target: Albumin (Bos taurus) (UniProt P02769); assay: bovine serum albumin binders on microarray, profiling panel, artefact control for SMM control protein annotation, biochemical, small-molecule microarray, Alexa647 label, 635/667 nm fluorescence (AID 1118); conditions: BSA-A647 binding, fluorescence 635 nm, higher = more signal;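 also: score merges 667 nm emission intensity and signal-to-noise per printed compound spot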
[12] = small-molecule microarray binders of probe aXIP, primary screen, biochemical, NeuroSMM set, 635/667 nm fluorescence (AID 1119); conditions: higher = more signal, called active from +8 up or from −8 down;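 also: probe is the protein aXip251-270 applied at 1 µg/mL to compound-printed slides; binding of probe to printed compounds measured as 667 nm fluorescence plus signal to noise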
[13] = small-molecule binders of probe aNOTCH3, primary screen, biochemical, small-molecule microarray, 635/667 nm fluorescence (AID 1120); conditions: higher = more signal;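 also: probe is a biotin-tagged antibody raised against NOTCH3 rather than NOTCH3 protein; score merges spot fluorescence near 667 nm with spot signal to noise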
[14] = small-molecule binders of probe aNOTCH2, primary screen, biochemical, small-molecule microarray, 635/667 nm fluorescence (AID 1121); conditions: higher = more signal;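 also: score merges feature fluorescence read at 667 nm with its signal to noise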
[15] = target: Carbonic anhydrase 2 (Homo sapiens) (UniProt P00918); assay: CAII small-molecule binders, profiling panel, biochemical, small-molecule microarray, Alexa647-labelled CAII (AID 1122); conditions: CAII-A647 binding fluorescence, higher = more signal
[16] = COS7 lysate on small-molecule microarray, probe aHis, 635 nm (AID 1123); conditions: COS7 cell lysate, fluorescence, higher = more signal;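 also: z-score combines 667nm fluorescence intensity with signal-to-noise per printed compound spot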
[17] = compound binding in COS7 lysate, probe aLAP1, primary screen, cell lysate, small-molecule microarray (AID 1124); conditions: probe aLAP1, fluorescence, higher = more signal;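 also: lysate comes from COS7 cells expressing LAP1 and is applied at 0.3 µg/mL; score merges spot fluorescence near 667 nm with signal-to-noise over triplicate slides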
[18] = test system: Sam68 (KHDRBS1); assay: Sam68 small-molecule binders, primary screen, biochemical, small-molecule microarray, 635 nm fluorescence (AID 1125); conditions: small-molecule microarray binding, higher = more signal;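 also: score merges 667 nm channel intensity with signal to noise over triplicate slides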
[19] = test system: Chordin-like protein 2 (CHRDL2); assay: CHRDL2 small-molecule binders, primary screen, biochemical, small-molecule microarray, 635 nm fluorescence (AID 1126); conditions: small-molecule microarray binding, fluorescence 635 nm; higher = more signal;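 also: printed compound slides probed with Chrdl2 protein at 4 µg/mL for 1 h at 4 C; score merges 667 nm emission intensity with signal to noise over three replicate slides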
[20] = target: Concanavalin-A (Canavalia ensiformis) (UniProt P02866); assay: ConA small-molecule binders, primary screen, artefact control for SMM control protein annotation, biochemical, small-molecule microarray, Alexa647 label, 635 nm (AID 1127); conditions: ConA-A647 binding fluorescence, higher = more signal;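 also: z combines 667 nm emission intensity with signal-to-noise across three replicate slides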
Sequence of Concanavalin-A (Canavalia ensiformis) (P02866 whole entry, looked up): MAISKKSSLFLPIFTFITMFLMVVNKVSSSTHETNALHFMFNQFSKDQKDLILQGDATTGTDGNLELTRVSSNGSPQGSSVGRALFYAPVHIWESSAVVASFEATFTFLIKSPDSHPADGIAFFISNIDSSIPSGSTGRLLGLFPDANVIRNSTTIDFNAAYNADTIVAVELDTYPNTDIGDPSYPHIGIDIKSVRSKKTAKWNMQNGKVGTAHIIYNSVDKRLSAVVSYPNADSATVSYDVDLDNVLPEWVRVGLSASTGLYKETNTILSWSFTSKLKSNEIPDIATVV

Sequence of Albumin (Bos taurus) (P02769 whole entry, looked up): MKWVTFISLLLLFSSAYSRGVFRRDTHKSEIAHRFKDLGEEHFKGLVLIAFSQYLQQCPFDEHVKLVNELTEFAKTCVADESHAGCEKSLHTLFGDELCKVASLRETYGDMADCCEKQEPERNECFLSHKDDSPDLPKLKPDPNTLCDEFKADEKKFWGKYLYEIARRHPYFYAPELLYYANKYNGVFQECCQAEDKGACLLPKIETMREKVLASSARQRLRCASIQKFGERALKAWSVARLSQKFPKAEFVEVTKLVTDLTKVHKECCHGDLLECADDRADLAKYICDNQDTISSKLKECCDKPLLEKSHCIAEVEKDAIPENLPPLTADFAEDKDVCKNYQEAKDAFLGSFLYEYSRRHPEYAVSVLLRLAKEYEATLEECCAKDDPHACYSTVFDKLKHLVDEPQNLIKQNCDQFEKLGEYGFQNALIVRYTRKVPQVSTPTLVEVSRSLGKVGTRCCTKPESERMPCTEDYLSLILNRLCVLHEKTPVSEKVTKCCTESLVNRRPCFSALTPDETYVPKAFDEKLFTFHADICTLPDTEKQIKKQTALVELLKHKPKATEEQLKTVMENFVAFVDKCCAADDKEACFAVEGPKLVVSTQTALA
Sequence of Torsin-1A-interacting protein 1 (Homo sapiens) (Q5JTV8 whole entry, looked up): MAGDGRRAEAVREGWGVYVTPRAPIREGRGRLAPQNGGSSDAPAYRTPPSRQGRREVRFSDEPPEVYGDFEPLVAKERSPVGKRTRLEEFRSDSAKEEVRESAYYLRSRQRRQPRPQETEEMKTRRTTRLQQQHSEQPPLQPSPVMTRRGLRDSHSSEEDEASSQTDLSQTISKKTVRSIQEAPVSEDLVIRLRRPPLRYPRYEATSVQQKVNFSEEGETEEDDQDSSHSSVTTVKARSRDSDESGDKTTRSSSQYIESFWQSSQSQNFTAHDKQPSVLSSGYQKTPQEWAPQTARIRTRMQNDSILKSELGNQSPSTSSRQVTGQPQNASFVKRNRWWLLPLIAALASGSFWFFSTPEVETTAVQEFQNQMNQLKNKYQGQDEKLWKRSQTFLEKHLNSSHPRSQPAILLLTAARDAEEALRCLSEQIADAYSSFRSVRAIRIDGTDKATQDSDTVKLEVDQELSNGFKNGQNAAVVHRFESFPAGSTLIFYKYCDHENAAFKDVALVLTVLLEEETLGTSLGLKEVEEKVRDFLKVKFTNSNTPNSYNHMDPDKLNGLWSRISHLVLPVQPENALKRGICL
Sequence of Alpha-bungarotoxin (Bungarus multicinctus) (P60615 whole entry, looked up): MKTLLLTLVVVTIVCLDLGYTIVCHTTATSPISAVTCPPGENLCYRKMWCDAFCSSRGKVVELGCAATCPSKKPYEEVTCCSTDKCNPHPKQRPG
Sequence of Left-right determination factor 2 (Homo sapiens) (O00292 whole entry, looked up): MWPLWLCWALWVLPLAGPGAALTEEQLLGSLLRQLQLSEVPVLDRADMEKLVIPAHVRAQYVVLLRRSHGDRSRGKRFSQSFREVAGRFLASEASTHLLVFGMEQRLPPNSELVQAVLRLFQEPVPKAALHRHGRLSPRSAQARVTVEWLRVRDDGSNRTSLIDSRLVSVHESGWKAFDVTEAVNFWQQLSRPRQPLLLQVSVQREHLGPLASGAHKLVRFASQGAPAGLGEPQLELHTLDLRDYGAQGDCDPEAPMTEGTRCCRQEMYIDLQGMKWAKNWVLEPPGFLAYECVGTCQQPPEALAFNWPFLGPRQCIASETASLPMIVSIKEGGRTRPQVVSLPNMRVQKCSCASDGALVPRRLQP

Compound | composite z-score [1] | z-score [2] | composite z-score [3] | composite z-score [4] | composite z-score [5] | composite z-score [6] | composite z-score [7] | composite z-score [8] | composite z-score [9] | composite z-score [10] | composite z-score [11] | composite Z-score [12] | composite z-score [13] | composite z-score [14] | composite z-score [15] | composite z-score [16] | composite z-score [17] | composite z-score [18] | composite z-score [19] | composite z-score [20]
COC(=O)[C@@]1(Cc2ccccc2)[C@H]2c3cc(C(=O)N(C)C)n(CCn4cc([N+](=O)[O-])nc4C)c3C[C@H]2CN1C(=O)c1ccccc1 | 1.15 | -0.347 | 0.0356 | 0.437 | 0.361 | 0.0162 | 0.0952 | 0.576 | 2.83 | 0.413 | 0.89 | 0.0327 (inactive) | 0.16 | -0.0254 | 0.888 | 2.56 | 0.697 | 1.1 | -0.113 | 0.526
COc1ccc([Si](C)(C)[C@H]2[C@H](CCO)O[C@@]3(C(=O)N(Cc4ccc(N5C(=O)c6ccccc6Oc6ccccc65)cc4)c4ccccc43)[C@@H]2C)cc1 | -0.451 | -4.8 | -0.804 | 0.12 | 0.908 | -0.124 | 0.0121 | 0.0078 | -0.438 | -0.516 | -0.0162 | -0.291 (inactive) | -0.0212 | -0.204 | 0.0539 | 0.648 | -0.299 | -0.652 | -0.348 | -0.352
COC(=O)C1=CC(CCCO)=CC(C)N(Cc2cccc(OC(F)(F)F)c2)C=C1C(=O)OC (stereo not given) | 1.35 | -0.307 | -0.708 | 1.02 | 1.15 | -0.0643 | 0.0929 | 0.716 | 0.595 | 0.498 | 1.03 | -0.288 (inactive) | 0.147 | -0.0743 | 0.8 | 2.63 | 0.348 | 1.27 | -0.595 | 0.355
CN1C(=O)C2C=CC(C(O)c3cc(C(F)(F)F)cc(C(F)(F)F)c3)N(NC(=O)OC(C)(C)C)C2C1=O (stereo not given) | 1.38 | -1.24 | 0.106 | 2.45 | 0.666 | -0.0607 | -0.0626 | 2.04 | 1.48 | 1.23 | 1.04 | 0.622 (inactive) | 0.465 | 0.0753 | 0.604 | 2.87 | 0.403 | 1.3 | -1.08 | 1.17
C#C[C@@H](CC)O[Si](C#CCCCC#N)(C(C)C)C(C)C | 0.294 | -0.923 | 0.0737 | -0.442 | -0.104 | -0.139 | 0.0483 | -0.121 | 0.372 | -0.275 | 0.202 | -0.608 (inactive) | -0.0391 | -0.174 | 0.797 | 1.59 | -0.252 | 0.441 | 0.106 | -0.193
CS(=O)(=O)CCOC(=O)C1=CC(CCCO)=CC(C2CC2)N(Cc2cccc(OC(F)(F)F)c2)C=C1C(=O)OCCS(C)(=O)=O (stereo not given) | 1.3 | -1.63 | -0.022 | 0.238 | 0.478 | -0.0643 | -0.0243 | 0.576 | 1.9 | 0.0358 | 0.42 | 3.23 (inactive) | 0.0311 | -0.133 | 0.751 | 1.16 | -0.0318 | 1.33 | -0.316 | 0.244
